Laboratory results as given in PubChem BioAssay AID2524 (Sanford-Burnham Center for Chemical Genomics, 2010).
About 540 (0.16%) of roughly 330,000 compounds were called active.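 Rule for the calls: active = activation factor of the enzyme at least 2-fold when tested at 20 µM; inactive = the rest.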 The list comes from a sample in which actives are over-represented; it also holds similar structures and randomly drawn compounds.

What follows are molecules tested against Intestinal-type alkaline phosphatase (Homo sapiens) (UniProt P09923) (assay: human IAP activators, primary screen, biochemical, luminescence, uHTS (AID 2524)). Settings: purified human IAP, CDP-Star luminescence, 30 min; at 10 µM; active compounds read high; 1 = vehicle-only enzyme, 0 = enzyme-free background.
Sequence of Intestinal-type alkaline phosphatase (Homo sapiens) (P09923 whole entry, looked up): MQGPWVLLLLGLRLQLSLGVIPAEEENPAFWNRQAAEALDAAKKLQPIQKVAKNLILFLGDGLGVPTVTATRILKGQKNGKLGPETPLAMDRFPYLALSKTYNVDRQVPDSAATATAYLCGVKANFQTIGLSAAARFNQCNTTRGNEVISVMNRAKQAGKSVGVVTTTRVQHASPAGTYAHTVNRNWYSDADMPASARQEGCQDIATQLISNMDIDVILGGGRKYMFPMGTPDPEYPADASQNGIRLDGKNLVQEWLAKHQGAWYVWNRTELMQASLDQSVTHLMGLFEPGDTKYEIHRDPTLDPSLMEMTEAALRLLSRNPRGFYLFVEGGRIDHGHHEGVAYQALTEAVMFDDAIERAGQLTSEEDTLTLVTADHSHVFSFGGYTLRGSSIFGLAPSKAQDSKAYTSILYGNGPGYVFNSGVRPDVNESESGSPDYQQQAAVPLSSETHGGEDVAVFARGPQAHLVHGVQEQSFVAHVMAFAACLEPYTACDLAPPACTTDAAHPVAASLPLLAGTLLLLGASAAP

Row | SMILES | activation factor
1 | CN1CCC(N(C)S(=O)(=O)c2ccc(NC(=O)c3cccc(C#N)c3)cc2)CC1 | 0.888 (inactive)
2 | Cc1ccc(NC(=O)c2cc(-c3ccccc3O)n[nH]2)cc1C | 2.39 (active)
3 | Cn1c(=O)c2c(nc(N/N=C/c3cccs3)n2Cc2ccc(Br)cc2)n(C)c1=O | 2.42 (active)
4 | Cn1cc(S(=O)(=O)N2CCN(c3ccc(F)cc3)CC2)c(=O)n(C)c1=O | 1.04 (inactive)
5 | CCN(CC)S(=O)(=O)c1ccc(Cl)c(C(=O)NCCN2CCOCC2)c1 | 1.07 (inactive)
6 | COc1cc(NC(=O)COC(=O)c2cnc(C)cn2)c(C)cc1[N+](=O)[O-] | 2.53 (active)
7 | Cc1cc(C)c2c(-n3cccc3)c(NC(=O)OCc3ccccc3)sc2n1 | 1.11 (inactive)
8 | CCCCCCCCc1c(O)nc(-n2[nH]c(C)c(CCO)c2=O)[nH]c1=O | 2.2 (active)
9 | Cc1cc(=O)n2nc(N3CCCC(C(=O)NCc4cccc(Cl)c4)C3)sc2n1 (centres undefined) | 1.28 (inactive)
10 | CCOC(=O)C1CCN(C(=O)Nc2cccc(OC)c2)CC1 | 1.01 (inactive)
11 | CN(C)c1cccc(C(=O)N2CCC(n3nccc3NC(=O)C3CCOC3)CC2)c1 (centres undefined) | 1.28 (inactive)
12 | COC(C[C@@H](O)[C@H](C)[C@H](O)COCc1ccccc1)OC | 0.977 (inactive)
13 | COC(=O)Nc1sc2nc(C)cc(C)c2c1-n1cccc1 | 0.984 (inactive)
14 | CN1C(=O)C2(OCCCO2)c2cc(Cl)ccc21 | 0.939 (inactive)
15 | COc1ccc(C(=O)NC2CC(C)(C)Cc3c2cnn3-c2ccccc2)c(OC)c1 (centres undefined) | 1.07 (inactive)
16 | CN(c1ccccc1)S(=O)(=O)c1cccc(NC(=O)Cc2ccc(Cl)cc2)c1 | 1.01 (inactive)
17 | CC(=O)Oc1c(C(=O)c2nnc(C)o2)c(=O)n(Cc2ccccc2)c2ccccc12 | 1.07 (inactive)
18 | COc1ccc(N(CC(=O)NCCSCc2cccc(Cl)c2)S(C)(=O)=O)cc1 | 1.4 (inactive)
19 | Nc1ncnc2c1ncn2[C@@H]1O[C@H](CNCc2cccn2-c2nccs2)[C@@H](O)[C@H]1O | 0.901 (inactive)
20 | O=[N+]([O-])c1ccc2nc(-c3ccccn3)[nH]c2c1 | 1.4 (inactive)
21 | C1CC1Cc1noc(CN2CCN(CC3CC3)CC2)n1 | 1.06 (inactive)
22 | Cc1cc(C(=O)NNC(=O)c2cccc(S(=O)(=O)N3CCOCC3)c2)c2ccccc2n1 | 0.981 (inactive)
23 | CCC(C(=O)Nc1ccc2c(c1)OCCO2)c1ccccc1 (centres undefined) | 0.871 (inactive)
24 | CC(C)CCn1c(=O)c2c(nc3n2CCCN3Cc2ccccc2)n(C)c1=O | 0.846 (inactive)

Row | SMILES | activation factor
25 | Cc1cccc(NS(=O)(=O)c2cccc(C(=O)NNC(=O)c3ccccc3O)c2)c1 | 2.18 (active)
26 | COc1cc(CN2CCC(n3nccc3NC(=O)CCCc3ccccc3)CC2)ccc1O | 1.47 (inactive)
27 | O=C(NCc1ccccn1)Nc1ccc(Cl)cc1 | 1.08 (inactive)
28 | CCCc1cc(=O)[nH]c(SCC(=O)Nc2ccc(C(=O)Nc3ccccc3OC)cc2)n1 | 1.04 (inactive)
29 | Cc1ccc(O)c(-c2cc(C(=O)Nc3c(C)n(C)n(-c4ccccc4)c3=O)[nH]n2)c1 | 1.84 (inactive)
30 | OC(COc1ccc(CN2CCSCC2)cc1)CN1CCCCC1 (centres undefined) | 1.12 (inactive)
31 | CC(C)CC(=O)Nc1nnc(S(=O)(=O)N(C)c2ccc(Cl)cc2)s1 | 0.968 (inactive)
32 | Cn1c(N)c(C(=O)COC(=O)C23CC4CC(CC(C4)C2)C3)c(=O)n(C)c1=O | 0.895 (inactive)
33 | CCCCOC(=O)Nc1sc2nc(C)cc(C)c2c1-n1cccc1 | 2.01 (active)
34 | Cc1ccc(C(=O)COC(=O)CCCC(=O)NC2CCCCC2)cc1[N+](=O)[O-] | 0.908 (inactive)
35 | N#Cc1ccccc1CN1C(=O)S/C(=C/c2cccn2-c2cccc(C(=O)O)c2)C1=O | 1.06 (inactive)
36 | CCOC(=O)c1sc(NC(=O)CSc2nc(C)cc(C(F)(F)F)n2)c(C#N)c1C | 0.888 (inactive)
37 | COc1ccc(CC(=O)Nc2c3c(nn2-c2cccc(Cl)c2)CS(=O)C3)cc1 (centres undefined) | 1.09 (inactive)
38 | COc1ccc(S(=O)(=O)N2CCN(CC(=O)NCC3(N4CCOCC4)CCCCC3)CC2)cc1 | 0.925 (inactive)
39 | CCn1cc(CN2CCC(C(=O)Nc3cccc(-c4cccc(Cl)c4)c3)CC2)cn1 | 1.12 (inactive)
40 | CCC(=O)Nc1ccc(C(=O)NNC(=O)c2ccc(Cl)cc2)cc1 | 1.31 (inactive)
41 | CCCCCC1CC(COc2ccccc2)OC1=O (centres undefined) | 0.9 (inactive)
42 | Cc1cnc(C(=O)OCC(=O)Nc2ccc(Cl)cc2Cl)cn1 | 1.07 (inactive)
43 | CC(C)CN(CC(C)C)CC(O)CN(c1ccccc1)S(=O)(=O)c1ccccc1[N+](=O)[O-] (centres undefined) | 0.882 (inactive)
44 | CCCN(CCC)CC(O)COc1ccccc1C(=O)Nc1ccccc1 (centres undefined) | 0.915 (inactive)
45 | CC(Oc1ccc(F)cc1F)C(=O)/C=C/N(C)C (centres undefined) | 1.1 (inactive)
46 | CC(C)COC(=O)C1C2C=CC3(CN(C(C)c4ccc(Br)cc4)C(=O)C13)O2 (centres undefined) | 0.726 (inactive)
47 | CN1CCc2c(sc3c2c(NCc2ccco2)nc2nnnn23)C1 | 1.04 (inactive)
48 | C#CCOCCOCCOCCNc1nc(N2CCN(C(=O)CCCCCCCCCCNC(=O)[C@H]([C@@H](C)CC)n3cc(CCCCN=C(N)N)nn3)CC2)nc(N2CCN(C(=O)CCCCCCCCCCNC(=O)[C@H](CO)n3cc(CCCSC)nn3)CC2)n1 | 2.98 (active)

Row | SMILES | activation factor
49 | Cn1cnnc1SCC(=O)NNC(=O)COc1ccc(Br)cc1 | 1.79 (inactive)
50 | Cc1c(NC(=O)CN(C)CC(=O)Nc2ccc(F)c(F)c2F)c(=O)n(-c2ccccc2)n1C | 2.09 (active)
51 | CC(C)=CCN1CCN(Cc2cc3ccccc3[nH]2)CC1CCO (centres undefined) | 1.13 (inactive)
52 | CC(C)c1ccc(NC2CCCN(C(=O)c3ccncc3)C2)cc1 (centres undefined) | 0.926 (inactive)
53 | CC(C)Oc1ccc(CCC(=O)NNC(=S)NCc2ccccc2)cc1 | 2.01 (active)
54 | Cc1ccc(CNCc2ccc3c(c2)OCO3)c(C)c1 | 1.06 (inactive)
55 | COCCN(C(=S)Nc1ccccc1OC)C1CCN(C(C)C)CC1 | 1.12 (inactive)
56 | Cc1ccccc1C(=O)NCC(c1ccco1)N1CCc2ccccc21 (centres undefined) | 0.802 (inactive)
57 | CCCc1ccc(C(=O)COC(=O)CN2C(=O)NC3(CCCCC3C)C2=O)cc1 (centres undefined) | 1.11 (inactive)
58 | CN(C)C(CNC(=O)c1cccc(C#N)c1)c1ccco1 (centres undefined) | 0.873 (inactive)
59 | O=C(COC(=O)/C=C/c1nc2ccccc2s1)Nc1ccccc1Oc1ccccc1 | 0.94 (inactive)
60 | Oc1ccc(Br)cc1/C=N/Nc1ccccn1 | 1.22 (inactive)
61 | Cc1ccc(O)c(-c2cc(C(=O)NCc3ccccc3)[nH]n2)c1 | 2.06 (active)
62 | O=C(Nc1ccon1)c1nc[nH]c1C(=O)NCc1ccccc1 | 2.43 (active)
63 | Cc1cccc(CN2CCC(CNC(=O)Nc3ccc(F)c(Cl)c3)CC2)c1 | 1.31 (inactive)
64 | CN(C)C(=O)c1nc2ccc(Cl)cn2c1CNCc1cccc(OC(F)(F)F)c1 | 0.976 (inactive)
65 | FC(F)(F)c1ccc(-n2cn[nH]c2=S)cc1 | 1.1 (inactive)
66 | CN(CCc1ccccn1)C(=O)CCC1CCCN(Cc2ccccc2OC(F)F)C1 (centres undefined) | 1.17 (inactive)
67 | CC(=O)Nc1cccc(OCC(=O)/C=C2\N(C)c3ccccc3C2(C)C)c1 | 0.862 (inactive)
68 | CCOCCCn1c(SCC(=O)Nc2cc(OC)ccc2OC)nc2ccccc2c1=O | 0.95 (inactive)
69 | CC(C)CC(N=C1NC(C)(C)Cc2ccccc21)C(=O)O (centres undefined) | 0.9 (inactive)
70 | CCOc1ccc(C(=O)COC(=O)c2ccc(-n3cnnn3)cc2)cc1 | 1.05 (inactive)
71 | CCOc1ccccc1N1C(=O)CC(Sc2nccc(C)n2)C1=O (centres undefined) | 1.29 (inactive)
72 | Cc1ccc(NC(=O)c2nc[nH]c2C(=O)N[C@@H](CCCCNC(=O)OC(C)(C)C)C(=O)OC(C)(C)C)cc1 | 1.3 (inactive)

Row | SMILES | activation factor
73 | O=C(CSCc1ccccc1Cl)NNC(=O)c1ccccc1 | 1.25 (inactive)
74 | Cc1ccc(CNC(=O)c2ccccc2CCc2ccccc2)cc1 | 0.921 (inactive)
75 | CCC(C(=O)OCC(=O)Nc1ccc(C(=O)Nc2ccc(OC)cc2)cc1)c1ccccc1 (centres undefined) | 1.08 (inactive)
76 | O=C(O)CCC(=O)Nc1ccc(OCC2CCCO2)cc1 (centres undefined) | 0.853 (inactive)
77 | CCCCN(CC(=O)NC(C)(C)C)C(=O)C(=O)Nc1ccc2c(c1)OCCO2 | 1.04 (inactive)
78 | Cc1ccc(Cl)c(NC(=O)CN(C)CC(=O)Nc2ccc(F)c(F)c2F)c1Cl | 1.68 (inactive)
79 | CCCCCc1c(C)nc(N2CCN(Cc3ccc4c(c3)OCO4)CC2)[nH]c1=O | 0.962 (inactive)
80 | Oc1ccc2nc(Cc3ccccc3)[nH]c2c1 | 0.985 (inactive)
81 | Cc1ccccc1NC(=O)Cn1cc(C(=O)C2CC2)c2ccccc21 | 1.02 (inactive)
82 | O=C(COc1ccc(Cl)cc1)NCCS(=O)(=O)N1CCN(c2ccc(F)cc2)CC1 | 0.818 (inactive)
83 | O=C1COc2ccc(C(=O)CSc3ccc(Br)cc3)cc2N1 | 1.06 (inactive)
84 | Cn1c(=O)c2c(nc(NCCc3ccccc3)n2Cc2ccccc2)n(C)c1=O | 0.914 (inactive)
85 | CCCCN1C(=O)CC(N2CCOCC2)C1=O (centres undefined) | 1.04 (inactive)
86 | S=c1[nH]cc(-c2ccc(Cl)cc2)n1-c1ccccc1 | 1.42 (inactive)
87 | Cc1ccc(NC(=O)CN2C(=O)NC(C)(c3ccc(Cl)cc3)C2=O)c(Br)c1 (centres undefined) | 1 (inactive)
88 | Cc1ccc(OCC(=O)Nc2ccccc2C(=O)NC2CC2)cc1 | 0.945 (inactive)
89 | Oc1ccc(-c2cccc(-c3ccc(O)cc3)c2)cc1 | 1.01 (inactive)
90 | Cc1cccc(NC(=O)c2nc[nH]c2C(=O)NCC(=O)OCc2ccccc2)c1 | 1.09 (inactive)
91 | COc1cccc2cc(C(C)N(CCCN3CCOCC3)C(=O)Nc3ccc(Cl)cc3)oc12 (centres undefined) | 1.05 (inactive)
92 | C#CCOCCOCCOCCNc1nc(N2CCN(C(=O)CCCCCCCCCCNC(=O)[C@H](CCCCN)n3cc(C)nn3)CC2)nc(N2CCN(C(=O)CCCCCCCCCCNC(=O)[C@H](CO)n3cc(CCCSC)nn3)CC2)n1 | 1.1 (inactive)
93 | C[C@H](NC(=O)c1[nH]cnc1C(=O)Nc1nccs1)c1ccccc1 | 2.51 (active)
94 | COc1cccc(/C=N\NC(=O)C2=NNC(=O)C2C)c1O (centres undefined) | 2.88 (active)
